UBC13 inh: human UBC13 polyubiquitination inhibition | P61088 | UBC13 polyubiquitin chain formation, TR-FRET | inhibition, % at 20 µM | 0.47% of 330,000 active | AID 485273; in the data active = inhibition above about 45%, passing the limit was not always enough
Target sequence (P61088 whole entry, looked up): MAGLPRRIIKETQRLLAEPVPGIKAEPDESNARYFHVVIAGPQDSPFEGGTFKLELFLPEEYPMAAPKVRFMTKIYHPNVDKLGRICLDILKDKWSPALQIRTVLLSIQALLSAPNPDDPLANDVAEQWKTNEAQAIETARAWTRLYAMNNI
PREPL inhibitor: human PREPL enzyme inhibition | Q4J6C6 | recombinant PREPL, fluorescence polarization activity-based probe | inhibition, % at 5.96 µM | 0.68% of 320,000 active; in the data active = inhibition above about 43%
DNA FID counter: counter-screen for HCV NS3 helicase inhibitors: DNA intercalator displacement. inhibition, % at 7.9 µM. 0.17% of 290,000 active. DNA fluorescent intercalator displacement, fluorescence. AID 1845; in the data active = inhibition above about 37%;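 also: higher means more ethidium bromide displaced from hairpin DNA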
MIN6 prolif: MIN6 beta-cell proliferation induction; AID 2380; MIN6 cells proliferation, ATPlite luminescence, 48 h; cells starved in 0.2% serum; 100% = growth in 10% serum; 0.29% of 330,000 active; proliferation, % at 10 µM;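 active = compounds whose signal lies at least 3.5 SD above the mean of all wells on their plate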
RAD52 anneal inh: blocks human RAD52 DNA annealing | inhibition, % at 18.7 µM | 0.46% of 360,000 active | P43351 | AID 651710 | recombinant RAD52 DNA annealing, FRET fluorescence;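 active = every replicate showing at least 50% inhibition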
Target sequence (P43351 whole entry, looked up): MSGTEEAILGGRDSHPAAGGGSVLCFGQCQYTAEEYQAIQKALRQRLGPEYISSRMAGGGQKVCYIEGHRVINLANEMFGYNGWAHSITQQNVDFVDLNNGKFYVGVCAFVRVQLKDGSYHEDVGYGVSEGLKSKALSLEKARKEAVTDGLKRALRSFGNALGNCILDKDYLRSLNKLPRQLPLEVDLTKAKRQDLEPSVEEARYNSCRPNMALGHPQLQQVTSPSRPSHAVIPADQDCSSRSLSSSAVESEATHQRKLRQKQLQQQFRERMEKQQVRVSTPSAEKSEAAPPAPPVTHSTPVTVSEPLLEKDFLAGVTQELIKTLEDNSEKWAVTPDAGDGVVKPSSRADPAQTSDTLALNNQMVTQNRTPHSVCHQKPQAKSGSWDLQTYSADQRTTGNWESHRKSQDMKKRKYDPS
RAD54 branch: inhibitors of human RAD54 branch migration; Q92698; RAD54 Holliday junction branch migration, FAM/BHQ fluorescence; inhibition, % at 10.4 µM; 0.14% of 360,000 active; AID 602329;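 active = mean normalized replicate activity at least 40 and at least half of replicates scoring 40 or more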;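 also: inhibitors cause a drop in the FAM fluorescence signal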
Large screens that a line does not name were inactive. The list is not random: actives were taken first. Their share in the collection is about 1.3%.

CCN(CC)CCC(c1cc(OC)c(OC)c(OC)c1)c1c(OC)cc(OC)c2c(C)cc(=O)oc12 (stereo not given)	none (no result: DNA FID counter)
CC(CCc1ccccc1)NCc1cccc2ccccc12 (stereo not given)	none
COc1ccccc1CNc1nc(NCc2ccc(C(C)C)cc2)c2sccc2n1	none (no result: UBC13 inh, PREPL inhibitor, DNA FID counter, MIN6 prolif)
Cc1ccc(-c2cnc3c(c2)C(=O)N([C@H](C)CO)C[C@@H](C)[C@@H](CN(C)C(=O)Cc2cccnc2)O3)cc1	none (no result: UBC13 inh, PREPL inhibitor, DNA FID counter, MIN6 prolif)
OC1=C(O)c2nc3cc(F)ccc3nc21	DNA FID counter 38.1
C[C@@H]1CN([C@@H](C)CO)C(=O)Cc2cc(NC(=O)Nc3cccc4ccccc34)ccc2O[C@H]1CN(C)Cc1ccc2c(c1)OCO2	RAD52 anneal inh 54 (no result: UBC13 inh, PREPL inhibitor, DNA FID counter, MIN6 prolif)
CCCNC(=O)C[C@H]1C[C@@H]2c3cc(N(C)C)ccc3O[C@@H]2[C@H](CO)O1	none (no result: UBC13 inh, PREPL inhibitor, DNA FID counter, MIN6 prolif)
O=C(C[C@H]1CC[C@H]2[C@@H](COC[C@H](O)CN2S(=O)(=O)c2ccccc2)O1)NCc1ccc(-c2ccccc2)cc1	RAD52 anneal inh 92 (no result: UBC13 inh, PREPL inhibitor, DNA FID counter, MIN6 prolif)
CC(/C=C1\SC(=S)N(CCCC(=O)Nc2ccc(C(=O)O)c(O)c2)C1=O)=C\c1ccccc1	DNA FID counter 38.5 (no result: UBC13 inh, MIN6 prolif, RAD52 anneal inh, RAD54 branch)
C[C@@H]1CCCCO[C@@H](CN(C)Cc2ccc(C(F)(F)F)cc2)[C@H](C)CN([C@@H](C)CO)C(=O)c2cc(NC(=O)c3ccccc3)ccc2O1	none (no result: UBC13 inh, PREPL inhibitor, DNA FID counter, MIN6 prolif)
O=C(Nc1ccc2c(c1)[C@H]1C[C@H](CC(=O)N3CCOCC3)O[C@H](CO)[C@H]1O2)c1cccnc1	none (no result: UBC13 inh, PREPL inhibitor, DNA FID counter, MIN6 prolif)
O=C(C[C@@H]1CC[C@@H]2[C@H](COC[C@@H](O)CN2S(=O)(=O)c2ccccc2)O1)NCc1ccc(-c2ccccc2)cc1	RAD52 anneal inh 89 (no result: UBC13 inh, PREPL inhibitor, DNA FID counter, MIN6 prolif)
COc1ccc(NC(=O)N(C)C[C@@H]2Oc3ccc(NS(=O)(=O)c4c(C)noc4C)cc3C(=O)N([C@H](C)CO)C[C@H]2C)cc1	none (no result: UBC13 inh, PREPL inhibitor, DNA FID counter, MIN6 prolif)
CCCN(C)C[C@H]1OCCCC[C@@H](C)Oc2ccc(NC(=O)Nc3ccc(OC)cc3)cc2C(=O)N([C@@H](C)CO)C[C@H]1C	RAD52 anneal inh 53 (no result: UBC13 inh, PREPL inhibitor, DNA FID counter, MIN6 prolif)
C[C@@H]1CCCCCCCCC(=O)OCCN(C(=O)OC(C)(C)C)[C@H](C)CCCCCCCCC(=O)OCCN1C(=O)OC(C)(C)C	none (no result: DNA FID counter)
C[C@H](CO)N1C[C@H](C)[C@H](CN(C)C(=O)Nc2ccc(C(F)(F)F)cc2)OCCCC[C@H](C)Oc2ccc(NC(=O)Nc3ccccc3)cc2C1=O	none (no result: UBC13 inh, PREPL inhibitor, DNA FID counter, MIN6 prolif)
COc1ccc(CN(C)C[C@H]2OCCCC[C@@H](C)Oc3ccc(NC(=O)Nc4ccc(C(F)(F)F)cc4)cc3C(=O)N([C@@H](C)CO)C[C@@H]2C)cc1	RAD52 anneal inh 50.1 (no result: UBC13 inh, PREPL inhibitor, DNA FID counter, MIN6 prolif)
C[C@H](CO)N1C[C@H](C)[C@@H](CN(C)C(=O)c2ccccn2)Oc2ncc(Br)cc2C1=O	none (no result: UBC13 inh, PREPL inhibitor, DNA FID counter, MIN6 prolif)
Cc1cc(C)nc(Nc2ccc(N3CCCC3)cc2)n1	PREPL inhibitor 44.0 (no result: RAD52 anneal inh)
O=[N+]([O-])c1ccc(N2CCCCC2)cn1	none
c1ccc2c(c1)OC(CCCN1CCCCC1)c1ccccc1S2 (stereo not given)	DNA FID counter 37.5 (no result: RAD52 anneal inh)
O=C(Nc1ccc(NC(=O)c2ccc(S(=O)(=O)c3ccccc3)cc2)cc1)c1ccccc1	DNA FID counter 46.4
COc1ccc(C#Cc2ccc([C@H]3[C@@H](CO)N4CCCCN(C)C[C@H]34)cc2)cc1	RAD52 anneal inh 79.9 (no result: UBC13 inh, PREPL inhibitor, DNA FID counter, MIN6 prolif)
NC(CCCCc1ccccc1)c1cccc2ccccc12 (stereo not given)	UBC13 inh 54 (no result: DNA FID counter, RAD52 anneal inh, RAD54 branch)
C=CCOc1ccc(-c2nc3c(c(=O)[nH]c(=O)n3CCCC)n2C)cc1Br	none
CO[C@H](CN(C)C(=O)C1CCOCC1)[C@H](C)CN(C(=O)Nc1ccc(F)cc1)[C@@H](C)CO	none (no result: UBC13 inh, PREPL inhibitor, DNA FID counter, MIN6 prolif)
CCC(=O)N1[C@@H](C#N)[C@H](c2ccccc2-c2ccccc2)[C@@H]1CO	RAD52 anneal inh 70.9 (no result: UBC13 inh, PREPL inhibitor, DNA FID counter, MIN6 prolif, RAD54 branch)
COc1ccc(CCNCC(O)COc2cccc(Br)c2)cc1OC (stereo not given)	none
CN1CCc2c(sc(/N=C/c3c[nH]c4ccccc34)c2C#N)C1	none
COc1ccc(C#Cc2ccc([C@H]3[C@@H](CO)N4CCCCN(C)C[C@@H]34)cc2)cc1	none (no result: UBC13 inh, PREPL inhibitor, DNA FID counter, MIN6 prolif)
Cc1ccccc1-c1ccc([C@H]2[C@H](CO)N3CCCCN(S(=O)(=O)Cc4ccccc4)C[C@@H]23)cc1	RAD52 anneal inh 55.5 (no result: UBC13 inh, PREPL inhibitor, DNA FID counter, MIN6 prolif)
O=C(C1=C[C@@H](c2ccccc2)C[C@@H](OCc2ccc(CO)cc2)O1)N1CCOCC1	none
C[C@@H]1CCCCO[C@@H](CN(C)Cc2ccc(Cl)c(Cl)c2)[C@H](C)CN([C@H](C)CO)C(=O)c2cc(NS(C)(=O)=O)ccc2O1	none (no result: UBC13 inh, PREPL inhibitor, DNA FID counter, MIN6 prolif)
COCCNC(=O)C[C@@H]1C[C@H]2c3cc(NC(=O)c4ccc5c(c4)OCO5)ccc3O[C@H]2[C@H](CO)O1	none (no result: UBC13 inh, PREPL inhibitor, DNA FID counter, MIN6 prolif)
